Source: PubChem BioAssay (National Center for Advancing Translational Sciences (NCATS))
In the library only some 7.5% were active in any assay of this set; here they are far more common.
FLuc modulator – qHTS profiling assay for firefly luciferase inhibitor/activator using purifed enzyme and Km concentrations of substrates (counterscreen for miR-21 project); actives 6.9% (n = 360,000); purified FLuc, Km substrates, luminescence inhibition; Luciferin 4-monooxygenase (Photinus pyralis), P08659; Potency, µM (series often up to 57.5 µM), for the others: at the top dose activity change, negative = inhibition, actives largely listed as inhibitors;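 further: plate controls were vehicle for no effect and reference inhibitor for full effect; nearly all actives have a fitted effect of over 55% in size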
Target sequence (P08659 whole entry, looked up): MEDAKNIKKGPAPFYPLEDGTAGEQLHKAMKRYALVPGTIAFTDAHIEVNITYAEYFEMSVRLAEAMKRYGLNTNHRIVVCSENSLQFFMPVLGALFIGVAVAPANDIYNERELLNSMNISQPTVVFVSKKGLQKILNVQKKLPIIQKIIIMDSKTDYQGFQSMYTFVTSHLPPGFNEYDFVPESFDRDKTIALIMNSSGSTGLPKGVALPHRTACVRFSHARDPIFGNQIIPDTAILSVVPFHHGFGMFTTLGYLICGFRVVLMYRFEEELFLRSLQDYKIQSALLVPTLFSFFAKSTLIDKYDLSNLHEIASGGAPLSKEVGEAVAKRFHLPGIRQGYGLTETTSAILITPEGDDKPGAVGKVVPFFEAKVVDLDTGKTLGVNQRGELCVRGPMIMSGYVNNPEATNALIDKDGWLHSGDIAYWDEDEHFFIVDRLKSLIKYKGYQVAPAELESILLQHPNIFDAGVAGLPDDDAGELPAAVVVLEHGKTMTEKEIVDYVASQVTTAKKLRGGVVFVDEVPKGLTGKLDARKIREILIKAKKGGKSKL
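Purified P. pyralis luciferase, 10 nM final, with Km-level 10 uM D-luciferin and 10 uM ATP in 50 mM Tris acetate pH 7.5, 10 mM Mg acetate, 0.01% Tween-20, 0.05% BSA; 6-point qHTS titration about 60 µM downward; luminescence read.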
SMN2 splice up – qHTS Assay for Enhancers of SMN2 Splice Variant Expression; actives 2.8% (n = 210,000); HEK293 SMN2-luciferase splicing reporter, luminescence, 30-36 h; Potency, µM (top dose mostly 46.1 µM), without a hit: top-dose activity change, positive = activation, usual class: activators; further: % of control where 0% means no effect; nearly all actives have a fitted effect of over 55% in size
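qHTS luciferase splicing reporter: luminescence rises when SMN2 exon 7 is included in transfected HEK293 cells. Compound exposure lasted 30-36 h at 37C, with 4.5 mM final sodium butyrate as control, followed by a ONE-Glo read.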
ELG1 genotoxic – qHTS screen for small molecules that induce genotoxicity in human embryonic kidney (HEK293T) cells expressing luciferase-tagged ELG1. HEK293T ELG1-luciferase reporter, luminescence, 16 h. Potency, µM (top dose mostly 46 µM), without a hit: at the highest dose activity change, positive = activation, actives largely listed as activators. actives 1.3% (n = 330,000); further: % of control where 0% means no effect; nearly all actives have a fitted effect of over 60% in size
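Genotoxic stress is detected as increased luminescence from luciferase-tagged ELG1 in HEK293T cells, measured with ONE-Glo after a 16 hr treatment at 37 °C.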
Rab9 prom act – qHTS Assay for Rab9 Promoter Activators; Huh7 Rab9 promoter-luciferase reporter, luminescence, 24 h; actives 2.8% (n = 320,000); Potency, µM (top dose mostly 9.22 µM), inactives show at the top dose activation, negative = inhibition, actives largely listed as activators; further: % of control where 0% means no effect; nearly all actives have a fitted effect of over 60% in size
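Luciferase signal after 10 min detection reagent at ambient indicates Rab9 promoter upregulation; stably transfected Huh7 cells were treated 24 h with compound in DMSO at 37 °C, 5% CO2.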
NPC1 promoter act – qHTS Assay for NPC1 Promoter Activators; Potency, µM (titrated, usually from 9.22 µM), without a hit: at the highest dose activation, hits mostly activators; Huh7 NPC1 promoter luciferase reporter, 24 h; AID 485313, 2010; actives 2.4% (n = 320,000); further: % of control where 0% means no effect; nearly all actives have a fitted effect of over 60% in size
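Cells: Huh7 expressing luciferase under the NPC1 promoter, 1500/well. Seeded 2 h, compound added, incubated 24 h at 37 °C. Luciferase reagent, 10 min ambient, then luminescence.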
KinaseGlo FLuc – Counterscreen for Luciferase (Kinase-Glo TM) Inhibition; Luciferin 4-monooxygenase (Photuris pensylvanica), Q27757; Kinase-Glo luciferase, ATP luminescence, 8 min; Potency, µM (series often up to 38.3 µM), inactives show top-dose activity change, negative = inhibition, hits mostly inhibitors; actives 0.28% (n = 200,000); further: on the % scale 0 is the no-effect control and ±100 the full control effect; nearly all actives have a fitted effect of over 60% in size
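Compound is pinned into ATP-containing buffer (10 uM ATP, imidazole pH 7.2, 7 mM MgCl2). Kinase-Glo luciferase reagent is then added. Light output is recorded following an 8-min room-temperature incubation.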
Starred values were filed as active, the others as inactive; ? = inconclusive; nt = no result shown; [ ] = another dose, or the depositor's remark. The call rests on the fitted dose curve; in most records, active means well fitted curve in the direction sought with a large enough effect; inconclusive means small, poorly fitted or top-dose-only effect, or another doubt; inactive means no such curve, though single readings can be large; an effect the other way counts as inactive or inconclusive. Potency means the concentration at half of the fitted maximal effect.

SMILES	FLuc modulator	SMN2 splice up	ELG1 genotoxic	Rab9 prom act	NPC1 promoter act	KinaseGlo FLuc
Cc1cccc(-c2cc3nc(C)cc(NCCCn4ccnc4)n3n2)c1	15µM*	-13%	?	-8%	2%	-3%
Cc1cc(-n2c(C)cc(C(=O)CSc3nnnn3-c3ccccc3)c2C)no1	-10%	-34%	-20%	0%	-1%	-1%
CCOC(=O)N1CCN(C(=O)c2ccc3c(c2)sc2nc(-c4ccccc4)cn23)CC1	21µM*	-32%	1%	3.2µM*	3.5µM*	-6%
Cc1nc(/C(N)=N/OC(=O)c2ccccc2Cl)c(C(F)(F)F)o1	11µM*	nt	?	?	?	nt
c1ccc(-c2cnc(-c3cccnc3)o2)cc1	15µM*	6%	?	?	?	-8%
O=S(=O)(c1ccc2ccccc2c1)n1cccn1	1%	nt	5%	5%	10%	nt
C=CCOc1ccc(C(=O)O)cc1Cl	-9%	nt	0%	5%	-2%	nt
CCn1ccc(C(=O)Nc2ccccc2SC)n1	?	14µM*	?	4.5µM*	?	-5%
O=C(CSc1nnc(-c2ccccc2F)o1)NC1CC1	nt	nt	10%	nt	nt	nt
CNC(=S)NNc1nncc2ccccc12	0%	22%	5%	-2%	-2%	1%
CC(=O)Nc1c(C(=O)O)oc2ccccc12	4%	-5%	3%	-7%	2%	2%
C=CCNC(=O)N1CCCC(C(=O)c2cccc(OC(C)C)c2)C1 (stereo unspecified)	17µM*	nt	?	3.5µM*	?	nt
COc1ccc(Nc2cc(C(=O)NCCCN3CCOCC3)c3ccccc3n2)cc1OC	17µM*	3%	-3%	1%	4%	-6%
O=C(COc1ccc(Cl)cc1)NCC(c1ccco1)S(=O)(=O)c1ccc(Cl)cc1 (stereo unspecified)	-11%	nt	nt	nt	nt	nt
O=C(NCCSCc1c(F)cccc1Cl)c1ccc(CN2CCOCC2)cc1	-10%	-17%	-1%	2.5µM*	12%	-3%
Cc1ccccc1NC(=O)Cn1c(SCC(=O)Nc2ccc(F)cc2)nc2ccccc21	4%	nt	nt	nt	nt	nt
COc1ccccc1NCC(=O)c1ccc(Cl)cc1	17µM*	nt	0%	10%	1%	nt
O=C1/C(=C/c2cccnc2)Sc2ccccc21	9.5µM*	-2%	5%	-4%	-2%	-13%
CC(=O)Oc1cccc(-c2nc3ccccc3c(=O)o2)c1	19µM*	nt	1%	0%	-1%	-4%
Oc1ccc(NCc2ccccc2OCc2ccc(Cl)cc2)cc1	21µM*	22µM*	nt	nt	nt	nt
CCOC(=O)CSc1nc(-c2ccccc2)ns1	15µM*	9%	1%	2%	-3%	0%
Cn1nc(C(F)(F)F)c(CO)c1Sc1ccc(F)cc1	1%	-2%	-12%	-8%	-3%	0%
Cc1cc(NC(=O)c2ccc(Cl)cc2)cc(C)c1OCC(=O)N1CCOCC1	1.7µM*	nt	10%	?	3.2µM*	nt
COc1ccc(S(=O)(=O)/N=C2\C=C(Nc3ccc(O)cc3)C(=O)c3ccccc32)cc1	?	nt	-33%	-54%	-46%	nt
S=C(Nc1ccccn1)Nc1ccccc1Cl	-22%	nt	10%	?	6%	0%
SMILES	FLuc modulator	SMN2 splice up	ELG1 genotoxic	Rab9 prom act	NPC1 promoter act	KinaseGlo FLuc
COc1cccc(NC(=O)Nc2nc(SC)ns2)c1	6.7µM*	nt	?	1.4µM*	2.8µM*	nt
Cc1ccc(-c2cn3cccc(C)c3n2)cc1	1.1µM*	nt	?	1.4µM*	4µM*	?
COc1ccc(OC)c(Nc2nc(-c3sc(N)nc3C)cs2)c1	-2%	-16%	3%	-4%	-1%	0%
Fc1ccc(C2=CSC3=NCCN23)cc1	-13%	-1%	1%	-2%	0%	1%
CN(Cc1nc(-c2ccccn2)no1)S(=O)(=O)c1ccccc1	-9%	22%	?	-1%	12%	-1%
COC(=O)C(C)Oc1ccc(-c2nccc(-c3ccccn3)n2)cc1 (stereo unspecified)	19µM*	nt	1%	9%	13%	nt
NS(=O)(=O)c1ccc(NC(=O)/C=C/c2cccs2)cc1	0%	nt	10%	1%	13%	nt
Cc1nc(N2CCN(C(=O)c3ccco3)CC2)c2c3c(sc2n1)CCCC3	-1%	-28%	-8%	3%	-1%	3%
N/C(Cc1cccs1)=N\OC(=O)COc1ccc(Br)cc1Cl	11µM*	6%	?	25%	?	-5%
O=C(COC(=O)c1cccc(NC(=O)c2ccco2)c1)c1ccc(Br)cc1	1.7µM*	13%	10%	?	?	-3%
CCc1ccc2c(c1)c1nc(C)sc1n2CC	19µM*	-12%	5%	3%	-6%	2%
COc1ccc(N/C=C/C(=O)c2ccc(OC)c(OC)c2)cc1	2.4µM*	nt	13%	-2%	8%	nt
COc1ccc(C(=O)COC(=O)c2ccc(NC(=O)c3ccccc3)cc2)cc1	1%	7%	19%	-3%	-6%	-2%
Cc1cc(C)cc(NC(=O)CN(C)CC(=O)N(CC(C)C)c2c(N)n(CC(C)C)c(=O)[nH]c2=O)c1	2%	nt	4%	0%	-8%	nt
CN(C1CCCCC1)S(=O)(=O)c1ccc2c(c1)c(=O)c(C(=O)NCc1ccccc1Cl)cn2C	2%	-12%	nt	nt	nt	nt
CC(C)(C)c1nnc(NC(=O)c2ccc3c(c2)OCO3)s1	6.7µM*	nt	?	2.5µM*	2µM*	nt
O=C(CCCCCn1c(=O)c2sccc2n(CC(=O)Nc2ccccc2F)c1=O)NCc1ccc2c(c1)OCO2	-3%	-4%	nt	nt	nt	nt
Cc1cc(C(=O)O)ccc1NCc1ccncc1	1%	nt	1%	2%	-4%	nt
CCOc1ccccc1-c1noc(CCCC(=O)Nc2cccc(C(F)(F)F)c2)n1	-13%	-20%	nt	nt	nt	nt
COc1cccc(C2=CC(c3ccccc3F)n3ncc(C(=O)Nc4ccc(C)cc4)c3N2)c1 (stereo unspecified)	-1%	nt	nt	nt	nt	nt
CCN=C1NN=C(c2cc(C)n(Cc3ccco3)c2C)CS1	0.21µM*	-82%	?	-19%	-20%	-2%
O=C(Nc1ccc2[nH]ccc2c1)c1cccs1	9.5µM*	nt	?	2µM*	1.6µM*	nt
Cc1ccc(/C=N/NC(=O)C[n+]2ccccc2)s1	-1%	nt	7%	2%	0%	nt
CC(O)COc1ccc(/C(=N/O)c2ccccc2)cc1 (stereo unspecified)	?	8%	0%	-2%	1%	7%
